ERK AVP inh – inhibitors of vasopressin-stimulated ERK signaling pathway; Potency, µM (series often up to 57.5 µM), inactives show at the top dose activity, negative = inhibition, actives largely listed as inhibitors; AID 995; 72,000 tested, 0.99% active; HEK293-V1b, vasopressin-stimulated pERK AlphaScreen; also: nearly all actives have a fitted effect of over 55% in size
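V1b-HEK293 cells; cpd 30 min 37C; 25 nM vasopressin 5 min; lyse 10 min; AlphaScreen beads 5 hr RT. Normalized to DMSO basal and 25 nM vasopressin; AC50 by Hill fit.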
HADH2 inh – inhibitors of human HADH2 dehydrogenase; recombinant HADH2, NADH fluorescence, beta-hydroxybutyryl-CoA; Potency, µM (top dose mostly 57.1 µM), for inactives: top-dose activity change, negative = inhibition, actives largely listed as inhibitors; 73,000 tested, 3.4% active; also: nearly all actives have a fitted effect of over 60% in size
Target sequence (Q99714 whole entry, looked up, one chain of several): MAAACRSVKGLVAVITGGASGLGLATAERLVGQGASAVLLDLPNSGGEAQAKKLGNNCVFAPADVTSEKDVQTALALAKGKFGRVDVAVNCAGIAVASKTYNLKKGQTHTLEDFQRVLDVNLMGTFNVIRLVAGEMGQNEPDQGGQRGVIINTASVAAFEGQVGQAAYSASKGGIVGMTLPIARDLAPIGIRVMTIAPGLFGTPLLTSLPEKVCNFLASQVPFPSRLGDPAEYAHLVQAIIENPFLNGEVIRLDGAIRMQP
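20 nM HADH2 + cpd, 15 min RT; add 1 mM NAD+/90 uM beta-hydroxybutyryl-CoA; kinetic fluorescence 360/450 nm, 4 min. Tris-HCl pH 9.0, 0.01% Tween-20.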
HSD17B inh – inhibitors of human HSD17B10 dehydrogenase; recombinant HSD17B10, NADH fluorescence kinetic; Potency, µM (titrated, usually from 57.1 µM), inactives show top-dose activity change, negative = inhibition, hits mostly inhibitors; 75,000 tested, 7.6% active;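 also: the protocol describes HADH2 (HSD17B10) and not the HSD17B4 of the title; nearly all actives have a fitted effect of over 70% in size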
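Enzyme plus compound, 15 min room temperature; substrate mix added (NAD+ 1 mM, beta-hydroxybutyryl-CoA 90 uM final); plates read kinetically for NADH fluorescence. HADH2 was His-tagged, E. coli-derived, 20 nM.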
FLuc inh – firefly luciferase inhibition; P08659; purified firefly luciferase, luminescence, 8 min; Potency, µM (doses to about 57.1 µM), for inactives: at the top dose activity change, negative = inhibition, usual class: inhibitors; 72,000 tested, 2.2% active; AID 411; also: nearly all actives have a fitted effect of over 40% in size
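Inhibition of light generation by firefly luciferase from ATP and luciferin was profiled with concentration-response curves per sample, ATP held at 10 uM within the enzyme's linear range. Plates were read by luminescence after an 8-minute ambient incubation.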
ALOX15 inhib – blocks human 15-lipoxygenase activity; purified 15hLO-1, xylenol orange hydroperoxide absorbance; Potency, µM (top dose mostly 57.1 µM), inactives show top-dose activity change, negative = inhibition, most hits filed as inhibitors; 74,000 tested, 1.4% active; AID 887; also: nearly all actives have a fitted effect of over 55% in size
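Inhibition is scored from a chromogenic endpoint. After 15 min enzyme-compound contact, arachidonic acid (50 uM final) reacts 6 min with 40 nM 15hLO-1 at room temperature, then Fe-XO reagent is added for 30 min and absorbance ratio recorded.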
Bst PK mod – pyruvate kinase (B. stearothermophilus) modulation | purified pyruvate kinase, luminescence ATP production; ribose 5-phosphate activator present at AC10 | Potency, µM | 51,000 tested, 1.2% active; in the data active = potency below about 11 µM; inconclusive = mostly about 12 µM to 25 µM;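 the screen sought inhibitors and activators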;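 also: scaled between full activation by ribose 5 phosphate and full inhibition by luteolin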
* marks the source's active call; other numbers are inactive results; i = inactive; ? = inconclusive; nt = not tested or not shown; [ ] = dose if it differs, or a comment. Rows were chosen to be rich in hits. Some 11% of all compounds tested hit in one or more screens of this group. Unless noted, calls follow the shape of the dose curve; as a rule, active = well fitted curve in the direction sought with a large enough effect; inconclusive = small, poorly fitted or top-dose-only effect, or another doubt; inactive = no such curve, though single readings can be large; an effect the other way counts as inactive or inconclusive. Unless noted, % is scaled to controls: 0 for no effect and ±100 for the full control effect; potency is read from the fitted curve at half-maximal effect.

SMILES	ERK AVP inh	HADH2 inh	HSD17B inh	FLuc inh	ALOX15 inhib	Bst PK mod
O=C(CN1c2cccc3cccc(c23)S1(=O)=O)N1CCOCC1	-18%	16µM*	32µM*	-5%	?	>57
Nc1nc(-c2ccccc2)c(-c2ccccc2)c(-c2nc(N)nc(-c3ccccc3)c2-c2ccccc2)n1	12%[11.5 µM]	5%[11.4 µM]	7%[11.4 µM]	2%[11.4 µM]	3%[11.4 µM]	nt
CN=c1nc(-c2ccccc2)n(-c2ccccc2)s1	-14%	0.25µM*	6.3µM*	?	0.79µM*	nt
COCCN1C(=O)c2ccc(C(=O)Nc3nccs3)cc2C1=O	-26%	9%	-9%	-28%	-15%	nt
CCCC(=O)Nc1ccc(NC(=O)c2ccccc2OC)cn1	12%	-1%	?	-2%	4%	>57
CCCc1nc2oc3c(NCC4CCCO4)ncnc3c2c2c1COC(C)(C)C2 (stereo not given)	-13%	?	3.2µM*	3%	0%	>57
CC(C)Cn1nc(NS(=O)(=O)c2ccccc2)c2cc3ccccc3nc21	-6%	2%	0%	6.3µM*	-3%	4.2*
COC(=O)C/C=C\[C@@H](C)[C@@H](/C=N\O[C@@H](C)c1cn([C@H](CO)Cc2ccccc2)nn1)NS(=O)(=O)c1ccc(C)cc1	-4%[11.5 µM]	10%[11.4 µM]	1%[11.4 µM]	-2%[11.4 µM]	9%[11.4 µM]	nt
COC(=O)c1ccc(C(NC(=O)OCc2ccccc2)/C(=C/[C@@H](C)C(=O)NCc2ccc(S(C)(=O)=O)cc2)c2cccnc2)cc1 (stereo not given in full)	-12%	-2%	10%	nt	2%	nt
CCOC(=O)C1CCN(CC(=O)Nc2c(C(=O)OC)[nH]c3ccccc23)CC1	-32%	-7%	?	1%	-3%	>57
COc1ccc(-c2nnc(SCc3cc(C)cc(C)c3)o2)cc1	59%	?	5%	2%	-7%	>57
Nc1nc(SCc2ccc([N+](=O)[O-])cc2)c2ncn([C@@H]3O[C@@H](CO)[C@@H](O)[C@H]3O)c2n1	9%	2%	-8%	-10%	-5%	nt
O=C1c2ccccc2C(=O)C1c1ccc2ccccc2n1	?	10%	-6%	0.79µM*	-21%	1.1*
COc1ccc(C2C(C(=O)N3CCOCC3)=C(C)NC3=C2C(=O)CC(C)(C)C3)cc1O (stereo not given)	-1%	-1%	-18%	1%	6%	>57
CNC1C(O)C(O[C@H]2C(O)[C@@H](OC3OC(CN)=CCC3N)[C@H](N)C[C@@H]2N)OC[C@]1(C)O (stereo not given in full)	10%	nt	0%	nt	2%	nt
O=C(CCSc1nc(-c2ccc3c(c2)OCO3)cc(C(F)(F)F)n1)NCc1ccco1	-8%	?	25µM*	-5%	-11%	nt
C=CCn1c(-c2ccccc2)nc2nc3ccccc3nc21	-22%	25µM*	i	-13%	8%	>57
O=c1c2cccc3c2c(nn1CN1CCOCC1)-c1ccccc1-3	-11%	-2%	?	0%	2%	2.9*
CN1CCN(c2ncc3nc(-c4cccc(C#N)c4)c(=O)n(CCc4ccccc4)c3n2)CC1	-20%	37%	2%	1%[11.4 µM]	-12%	nt
FB(F)F	8%	-7%	0%	nt	-7%	nt
CCC(=O)[C@@]1(O)C(=O)N2C(=C3C(=O)OCCC31)N(Cc1ccccc1)C(C)=C(C(=O)OC)C2c1ccccc1 (stereo not given in full)	11%[11.5 µM]	-6%[11.4 µM]	7%[11.4 µM]	nt	11%[11.4 µM]	nt
O=C(Nc1ccc2nc(-c3ccc(Br)o3)[nH]c2c1)c1cccs1	?	-15%	-9%	13µM*	-28%	?
CN(C)C(=O)c1ccc(-c2ccc3ncnc(NCc4cccs4)c3c2)cc1	32µM*	?	25µM*	-2%[2.29 µM]	24%	nt
CC1(C)Cc2c(sc(NC(=O)c3ccco3)c2C#N)CO1	-19%	3%	-3%	7.9µM*	5%	?
Cc1ccc(-c2nnc(-c3ccc(Br)cc3)o2)o1	15%	-14%	0.63µM*	-10%	1%	nt
COc1ccccc1Oc1coc2c(CN3CCN(C)CC3)c(O)ccc2c1=O	-13%	-12%	32µM*	1%	-13%	>57
Nc1ccc(-c2nc3c(Cl)cc(N)cc3[nH]2)cc1	-25%	32µM*	25µM*	?	-3%	i
CC(C)/C(=N/[N+](C)(C)C)c1ccccc1	3%[11.5 µM]	8%[11.4 µM]	-1%[11.4 µM]	4%[11.4 µM]	-5%[11.4 µM]	nt
c1ccc(-c2onc3cc4c(cc23)OCCO4)cc1	?	61%	20µM*	13µM*	13µM*	nt

Source: PubChem BioAssay (National Center for Advancing Translational Sciences (NCATS))
